PubChem BioAssay AID1468 (National Center for Advancing Translational Sciences (NCATS), 2008)
The whole screen tested about 280,000 compounds, of which about 1,100 (0.39%) were called active. Inconclusive results (about 7%) are left out. Calls come from the whole dose curve; as a rule, active = well fitted inhibition curve with a large enough effect; inconclusive = small, poorly fitted or top-dose-only effect, or effect the other way; inactive = flat fitted curve, though single readings scatter. Shown is part of a subset that was picked to be rich in actives. Where a call stands in place of a potency, no number is given.

target: Microtubule-associated protein tau (Homo sapiens) (UniProt P10636); assay: qHTS for Inhibitors of Tau Fibril Formation, Fluorescence Polarization; details: K18 P301L tau heparin fibrillization, Alexa594 FP, 6 h; series mostly up to 57.7 µM; note: nearly all actives have a fitted effect of over 55% in size
Sequence (P10636 561-689 P618L limits assumed): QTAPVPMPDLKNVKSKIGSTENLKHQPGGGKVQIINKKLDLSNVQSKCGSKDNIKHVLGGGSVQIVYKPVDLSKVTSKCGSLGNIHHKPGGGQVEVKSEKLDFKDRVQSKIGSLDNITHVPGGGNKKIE
From the text: NIH Molecular Libraries Probe Production Network [MLPCN]
NIH Chemical Genomics Center [NCGC]
Assay Provider: Carlo Ballatore, University of Pennsylvania
The microtubule-associated protein tau is an abundant protein in the axons of neurons that stabilizes microtubules. With its ability to modulate microtubule dynamics, tau contributes directly or indirectly, to key structural and regulatory cellular functions. Particularly important is the influence tau exerts on axonal transport, which allows signaling molecules, trophic factors and other essential cellular constituents to travel along the axons. Under pathological conditions, tau becomes sequestered into insoluble aggregates called neurofibrillary tangles. This phenomenon is believed to have pathological consequences by promoting axonal transport deficits that ultimately lead to synaptic dysfunction and neuronal loss. To identify inhibitors of tau aggregation, a heparin-induced tau fibril formation assay was used that employed a recombinantly expressed fragment of tau, K18 (Q242-E372), bearing a P301L mutation (Gustke et al. 1994; Hong et al. 1998).
Gustke, N., B. Trinczek, et al. (1994). "Domains of tau protein and interactions with microtubules." Biochemistry 33(32): 9511-22.
Hong, M., V. Zhukareva, et al. (1998).
Li, W. and V. M. Lee (2006). "Characterization of two VQIXXK motifs for tau fibrillization in vitro." Biochemistry 45(51): 15692-701.
von Bergen, M., S. Barghorn, et al. (2001). "Mutations of tau protein in frontotemporal dementia promote aggregation of paired helical filaments by enhancing local beta-structure." J Biol Chem 276(51): 48165-74.
NCGC Assay Protocol Summary:
For screening, 2 uL/well human K18 P301L (15 uM unlabeled and 0.24 uM Alexa 594-labeled tau final concentrations) in reagent buffer (100 mM sodium acetate pH 7) was dispensed into black solid 1536-well plates (Grenier) using a solenoid-based dispenser. Following transfer of 23 nL compound or DMSO vehicle by a pin tool, 2 uL/well heparin (20 uM final concentration) in reagent buffer was added and the plate centrifuged 15 s at 1000 RPM. Plates were incubated 6 hr at 37 C and then 1 uL/well ThT (30 uM final concentration) was added. After a 1 hr ambient incubation, the plates were read by an Envision (Perkin Elmer) to monitor Alexa 594 FP (555 nm excitation and 632 nm emission).
Keywords: NIH Roadmap, MLPCN, MLI, MLSMR, NCGC, qHTS, tau, tauopathies, Alzheimer's disease, fibril, neurodegeneration, aggregation
Potency is the fitted concentration of half-maximal effect.

SMILES | Potency
Cc1ccc(-c2nn(-c3ccccc3)cc2C(=O)Nc2cccc(S(=O)(=O)N3CCOCC3)c2)cc1 | 14.1 µM (active)
CCN(CC(=O)NCCc1ccccc1)S(=O)(=O)c1ccccc1 | inactive
CN(C)S(=O)(=O)c1cccc(C(=O)Nc2cccnc2)c1 | inactive
Cc1cccc(NC(=O)c2cccc(C(F)(F)F)c2)c1 | inactive
COC(=O)c1c(NC(=O)C(C)Oc2ccc(Cl)c(C)c2)sc(C)c1C (stereo not given) | inactive
CN(C)N=Nc1ccc2nc[nH]c2c1 | 8.91 µM (active)
COc1ccc(S(=O)(=O)NC(C)C)cc1C(=O)NC1CCCCC1 | inactive
Cc1ccc2oc3c(c(=O)c2c1)C(c1ccc([N+](=O)[O-])cc1)N(CCCN1CCOCC1)C3=O (stereo not given) | inactive
COc1ccc(Cc2nc3ccc(C(=O)NCc4ccccc4C)cc3o2)cc1 | inactive
N#C/C(=C\c1ccccc1C(F)(F)F)C(=O)Nc1ccccc1F | inactive
COc1cc2c(=O)c(S(=O)(=O)c3ccc(C(C)C)cc3)cn(Cc3ccccc3C)c2cc1OC | inactive
COc1ccc(-c2csc(-c3c(N)c(C(=O)c4ccc(OC)c(OC)c4)n4ccccc34)n2)cc1 | inactive
COc1ccc(/C=N/S(=O)(=O)c2ccccc2)cc1OC | inactive
CCOc1ccc(CNC(=O)c2cc(-c3ccc(Cl)s3)nc3ccccc23)cc1 | inactive
Cc1ccc(NC(=O)C2CCN(S(=O)(=O)c3cc(-c4noc(C)n4)ccc3C)CC2)c(C)c1 | inactive
Cc1ccc(S(=O)(=O)N2CCCc3cc(NS(=O)(=O)c4cc(C)ccc4C)ccc32)cc1 | inactive
Cc1ccc(Cl)cc1N1CCN(C(=O)CN2C(=O)COc3ccc(S(=O)(=O)N4CCOCC4)cc32)CC1 | inactive
Cc1ccc(C(=O)Nc2ccc(C(=O)O)cc2)cc1S(=O)(=O)Nc1ccccc1 | inactive
CCN(CC(=O)NCCc1ccccc1)S(=O)(=O)c1ccc(C)cc1 | inactive
CCOC(=O)C1=C(C)N=c2s/c(=C\C(=O)OC)c(=O)n2C1c1ccc(OC)cc1 (stereo not given) | inactive
COc1ccccc1CNC(=O)CCn1c(=O)c2ccccc2n(CC(=O)Nc2ccc(Br)cc2F)c1=O | inactive
O=c1[nH]c2ccccc2n2c(-c3ccccc3)nnc12 | 14.1 µM (active)
c1ccc2c(Nc3ccncc3)nc(-c3ccoc3)nc2c1 | inactive
CCc1ccccc1NC(=O)N1CCC2(CC1)Oc1ccccc1C(=O)N2Cc1ccccc1F | inactive
COc1cccc(-c2nc(Nc3ccncc3)c3ccccc3n2)c1 | 14.1 µM (active)

SMILES | Potency
COc1ccc(NC(=O)Nc2ccc3nsnc3c2)cc1 | inactive
CN(c1ccccc1)c1nc(N)c([N+](=O)[O-])c(NCc2ccco2)n1 | inactive
O=C(Nc1ccc(-c2nc3cc(NC(=O)c4ccccc4Cl)ccc3o2)cc1)c1ccccc1Cl | inactive
CC(=O)Oc1c2c(c3c(c1CC=C(C)C)O[C@@]14C(=CC5CC1C(C)(C)OC4(C/C=C(\C)C(=O)O)C5=O)C3=O)OC(C)(CCC=C(C)C)C=C2 (stereo not given in full) | 35.5 µM (active)
c1ccc(CSc2nnc(-c3ccco3)c(-c3ccco3)n2)cc1 | 12.6 µM (active)
c1ccc(-n2nnnc2N2CCOCC2)cc1 | inactive
CCN1CCc2nc3sc(C(=O)Nc4ccccc4OC(F)(F)F)c(N)c3cc2C1 | inactive
COCCn1c(SCC(=O)c2cc(C)ccc2C)nc2cc(C(=O)NC3CCCC3)ccc2c1=O | inactive
Cc1nc(SCCOc2ccc(Cl)cc2)[nH]c(=O)c1Cc1ccccc1 | inactive
COc1ccc(CCNC(=O)c2ccc(-n3c(C)cc4c3CCCC4)cc2)cc1OC | inactive
COc1ccccc1Oc1nc(-c2cccnc2)nc2ccccc12 | inactive
COc1ccc(NC(=O)Cn2c(=O)n(Cc3ccc(C(=O)NCc4ccccc4Cl)cc3)c(=O)c3ccccc32)cc1 | 25.1 µM (active)
Cc1c(Cl)cccc1-c1ccc(CNCCCSc2nnnn2C)o1 | inactive
CN(C)c1cccc(C(=O)Nc2nc3ccc(S(=O)(=O)NC(C)(C)C)cc3s2)c1 | inactive
O=C(O)/C=C/c1cn(-c2ccccc2)nc1-c1cccs1 | inactive
O=C(NCC(c1cccnc1)N1CCc2ccccc21)c1cccc(C(F)(F)F)c1 (stereo not given) | inactive
COC(=O)c1sccc1S(=O)(=O)N(CC(=O)Nc1ccc(C)c(F)c1)c1ccc(C)c(C)c1 | inactive
COc1ccc(-c2nc(SCC(=O)N3CCCCC3C)n[nH]2)cc1 (stereo not given) | inactive
O=C(c1cccnc1)N(c1cc2sc(=O)oc2c2ccccc12)S(=O)(=O)c1ccccc1 | 17.8 µM (active)
COc1ccc(-n2c(=O)c3c(c4cc(OC)ccc4n3C)n(Cc3cccc(C)c3)c2=O)cc1 | inactive
Cc1cccc2nc(-c3ccc(Cl)s3)c(Nc3ccc4c(c3)OCCO4)n12 | inactive
Cc1ccc(-c2nn(-c3ccccc3)cc2/C=C/C(=O)Nc2cccc(S(N)(=O)=O)c2)cc1 | 14.1 µM (active)
CC(=O)c1cccc(S(=O)(=O)N2CCC(n3nnc4cc(F)ccc43)CC2)c1 | inactive
CC(C)(C)c1nnc(NC(=O)C2c3ccccc3Oc3ccccc32)s1 | 15.8 µM (active)
CCN(CC)S(=O)(=O)c1ccc2c(c1)N(CC(=O)NCC(C)c1ccccc1)C(=O)CO2 (stereo not given) | inactive
